For the experiment, the target named is Nonstructural protein 3 (Zika virus) (UniProt A0A024AXB9).
Where [1] appears, read: PRVABC59, Concentration 50.0 uM, Number of replicates 1.0.
Where [2] appears, read: PRVABC59, Concentration 15.0 uM, Number of replicates 1.0.

Hit rate of the full screen: of about 2,700 compounds, about 160 (5.9%) showed an effect of 50% or more. Many of the other results were omitted from the sample, so strong results are more common in it than they were.

Nonstructural protein 3 (Zika virus), sequence (A0A024AXB9 as listed by the source): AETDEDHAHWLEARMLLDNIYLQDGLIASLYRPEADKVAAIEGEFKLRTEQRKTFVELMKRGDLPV

Broadly, the inhibition is the drop in the measured response relative to a control, in per cent. Regarding `O=Cc1ccc(N2CCC(C(=O)NCCc3cc(F)cc(F)c3)CC2)cc1`, the inhibition under setting [1] turned out to be 19.3%.

Consider `N#Cc1cccc(NC(=O)c2cccc(OCc3c(Cl)cccc3Cl)c2)c1`, for which the inhibition (PRVABC59, Concentration 49.5 uM, Number of replicates 2.0, Standard deviation 1.7651619405536074 %) worked out at 6.21%; the inhibition (PRVABC59, Concentration 99.01 uM, Number of replicates 2.0, Standard deviation 1.834624667346594 %) is 10%; the inhibition (PRVABC59, Concentration 198.0 uM, Number of replicates 2.0, Standard deviation 2.6293560952864428 %) stood at 8.42%.

Consider `O=C(NCc1ccccc1Oc1ccccc1)c1cc(Cl)ccc1NS(=O)(=O)c1ccc(Oc2ccccc2Cl)cc1`, for which the inhibition under setting [2] came to 15.7%.

For the compound `O=Cc1ccc(N2CCC(C(=O)NCCN3C(=O)CSC3=O)CC2)cc1`, the inhibition under setting [1] stood at 24.5%.

In the case of `Cc1cc(CO)c2cccc(Cc3cccc(NC(=O)CNC4CC4)c3)c2n1`, the inhibition (PRVABC59, Concentration 49.95 uM, Number of replicates 2.0, Standard deviation 2.20382385319093 %) was -2.08% and the inhibition (PRVABC59, Concentration 99.9 uM, Number of replicates 2.0, Standard deviation 2.3107066172874657 %) turned out to be 1.16%.

On to `Cc1cc(CO)c2cccc(NC(=O)CC3CCNCC3)c2n1`, for which the inhibition is 41.5% (PRVABC59, Concentration 49.95 uM, Number of replicates 2.0, Standard deviation 2.2586421938534733 %) and 81% (PRVABC59, Concentration 99.9 uM, Number of replicates 2.0, Standard deviation 1.48045087514324 %).

Turning to `Cc1cc(CO)c2cccc(Cc3cccc(NC(=O)C[C@H]4CCCN4)c3)c2n1`, where the note is “PRVABC59, Concentration 49.95 uM, Number of replicates 2.0, Standard deviation 0.1706171862678608 %”, the inhibition was -9.82%.

On to `Cc1cc(CO)c2cccc(Cc3cccc(NC(=O)Cc4c(C)c5c(=O)[nH]n(C)c5[nH]c4=O)c3)c2n1`, for which the inhibition was determined as 29.7% (PRVABC59, Concentration 49.95 uM, Number of replicates 2.0, Standard deviation 0.9685022100006885 %) and 54.1% (PRVABC59, Concentration 99.9 uM, Number of replicates 2.0, Standard deviation 0.32116033435216484 %).

Consider `Cc1cc(CO)c2cccc(NC(=O)Cc3c(C)c4c(=O)[nH]n(C)c4[nH]c3=O)c2n1`, for which the inhibition reads like this: (PRVABC59, Concentration 49.95 uM, Number of replicates 2.0, Standard deviation 0.16559867672197162 %) 15%; (PRVABC59, Concentration 99.9 uM, Number of replicates 2.0, Standard deviation 1.570678848435362 %) 29.8%.

In the case of `Cc1cc(CO)c2cccc(NCC3CCNCC3)c2n1`, the inhibition (PRVABC59, Concentration 99.9 uM, Number of replicates 2.0, Standard deviation 2.951218090372617 %) is -5.37%.

As to `Cc1cc(CO)c2cccc(Cc3ccccc3NC(=O)Cc3c(C)c4c(=O)[nH]n(C)c4[nH]c3=O)c2n1`, the inhibition runs as follows: (PRVABC59, Concentration 49.95 uM, Number of replicates 2.0, Standard deviation 2.3870518401485845 %) 19.5%; (PRVABC59, Concentration 99.9 uM, Number of replicates 2.0, Standard deviation 1.6185118125725577 %) 39.4%.

For `Cc1cc(CO)c2cccc(NC(=O)CC3CNC3)c2n1`, the inhibition (PRVABC59, Concentration 49.95 uM, Number of replicates 2.0, Standard deviation 1.5957700474656553 %) is -6.72% and the inhibition (PRVABC59, Concentration 99.9 uM, Number of replicates 2.0, Standard deviation 1.1039918524960535 %) is -6.98%.

Turning to `Cc1cc(CO)c2cccc(Cc3ccccc3NC(=O)CCC3CCNCC3)c2n1`, the inhibition was 4.96% (PRVABC59, Concentration 49.95 uM, Number of replicates 2.0, Standard deviation 0.020358613704702253 %) and 26.8% (PRVABC59, Concentration 99.9 uM, Number of replicates 2.0, Standard deviation 1.9188023762412802 %).

Consider `Cc1cc(CO)c2cccc(NC(=O)CCC3CCNCC3)c2n1`, for which the inhibition turned out to be 98.6% (PRVABC59, Concentration 49.95 uM, Number of replicates 2.0, Standard deviation 0.05519955890732387 %) and 96.7% (PRVABC59, Concentration 99.9 uM, Number of replicates 2.0, Standard deviation 0.045159842417240824 %).

On to `Cc1cc(CO)c2cccc(NC(=O)C[C@H]3CCCN3)c2n1`, for which the inhibition is, setting by setting: (PRVABC59, Concentration 49.95 uM, Number of replicates 2.0, Standard deviation 2.649580260544395 %) 3.54%; (PRVABC59, Concentration 99.9 uM, Number of replicates 2.0, Standard deviation 2.639543831508496 %) 13.9%.

With `Cc1cc(CO)c2cccc(Cc3cccc(NC(=O)CCC4CCNCC4)c3)c2n1`, the inhibition is, setting by setting: (PRVABC59, Concentration 49.95 uM, Number of replicates 2.0, Standard deviation 0.07125447361688171 %) 70.2%; (PRVABC59, Concentration 99.9 uM, Number of replicates 2.0, Standard deviation 0.2799306012648679 %) 94.6%.

Turning to `Cc1cc(CO)c2cccc(Cc3ccccc3C(=O)N3CCO[C@@H](CN)C3)c2n1`, the inhibition (PRVABC59, Concentration 99.9 uM, Number of replicates 2.0, Standard deviation 2.9992587541792743 %) was -6.8%.

`O=Cc1ccc(N2CCC(C(=O)Nc3cc(Cl)c(F)cc3F)CC2)cc1`: the inhibition under setting [1] is 26.1%.

In the case of `COc1ccccc1N1CCN(C(=O)c2cc(Cl)ccc2NS(=O)(=O)c2ccc(Oc3ccccc3Cl)cc2)CC1`, the inhibition under setting [2] stood at 8.47%.

Take `O=Cc1ccc(N2CCC(C(=O)Nc3ncc(F)cc3Br)CC2)cc1`: the inhibition under setting [1] came to 19.1%.

Turning to `C[C@@H](NC(=O)OCc1ccccc1)C(=O)Nc1cccc(CN)c1`, the inhibition is, setting by setting: (PRVABC59, Concentration 49.5 uM, Number of replicates 2.0, Standard deviation 0.22300909071478295 %) -5.65%; (PRVABC59, Concentration 99.01 uM, Number of replicates 2.0, Standard deviation 0.06482809074333463 %) -3.85%; (PRVABC59, Concentration 198.0 uM, Number of replicates 2.0, Standard deviation 0.9413049329503056 %) -1.69%.

Regarding `CCOc1ccc(CNC(=O)c2cc(Cl)ccc2NS(=O)(=O)c2ccc(Oc3ccccc3Cl)cc2)cc1`, the inhibition under setting [2] is 30.8%.

For the compound `Cc1cc(CO)c2cccc(Cc3ccccc3C(=O)N3CC[C@@H](O)C3)c2n1`, the inhibition was -8.95% (PRVABC59, Concentration 49.95 uM, Number of replicates 2.0, Standard deviation 0.18876460771228748 %) and -7.58% (PRVABC59, Concentration 99.9 uM, Number of replicates 2.0, Standard deviation 1.2164824655212059 %).

Consider `Cc1cc(CO)c2cccc(Cc3ccccc3C(=O)N3CCC(C(=O)O)CC3)c2n1`, for which the inhibition by setting is: (PRVABC59, Concentration 49.95 uM, Number of replicates 2.0, Standard deviation 1.0591789629357544 %) -4.89%; (PRVABC59, Concentration 99.9 uM, Number of replicates 2.0, Standard deviation 2.3071221964090083 %) -5.26%.

For `Cc1cc(CO)c2cccc(Cc3cccc(C(=O)N4CCC(C(=O)O)CC4)c3)c2n1`, the inhibition is, setting by setting: (PRVABC59, Concentration 49.95 uM, Number of replicates 2.0, Standard deviation 0.6921367263576601 %) -3.78%; (PRVABC59, Concentration 99.9 uM, Number of replicates 2.0, Standard deviation 0.04719115192807187 %) -2.12%.

`Cc1cc(CO)c2cccc(Cc3cccc(C(=O)N4CCC(CN)CC4)c3)c2n1`: the inhibition stood at 94.6% (PRVABC59, Concentration 49.95 uM, Number of replicates 2.0, Standard deviation 0.3303341859864401 %) and 90.9% (PRVABC59, Concentration 99.9 uM, Number of replicates 2.0, Standard deviation 0.3198467013777773 %).

`Cc1cc(CO)c2cccc(Cc3ccccc3C(=O)N3CCC(CN)CC3)c2n1`: the inhibition is, setting by setting: (PRVABC59, Concentration 49.95 uM, Number of replicates 2.0, Standard deviation 5.668177927575499 %) 56.2%; (PRVABC59, Concentration 99.9 uM, Number of replicates 2.0, Standard deviation 1.410491152712613 %) 37.7%.

On to `Cc1cc(CO)c2cccc(Cc3cccc(C(=O)N4CC[C@@H](CO)C4)c3)c2n1`, for which the inhibition by setting is: (PRVABC59, Concentration 49.95 uM, Number of replicates 2.0, Standard deviation 1.594011680945781 %) -6.14%; (PRVABC59, Concentration 99.9 uM, Number of replicates 2.0, Standard deviation 1.5520642713220405 %) 3.44%.

`O=C(N[C@H]1CC(=O)N(Cc2ccccc2)C1)c1cc(Cl)ccc1NS(=O)(=O)c1ccc(Oc2ccccc2Cl)cc1`: under setting [2], the inhibition worked out at 22%.

For `Cc1cc(CO)c2cccc(Cc3cccc(C(=O)NCc4c(C)noc4C)c3)c2n1`, the inhibition is -2.24% (PRVABC59, Concentration 49.95 uM, Number of replicates 2.0, Standard deviation 0.6344586798768046 %) and 1.65% (PRVABC59, Concentration 99.9 uM, Number of replicates 2.0, Standard deviation 0.2674164432987103 %).

As to `O=C(c1cc(Cl)ccc1NS(=O)(=O)c1ccc(Oc2ccccc2Cl)cc1)N1CCN(C(=O)[C@H]2COc3ccccc3O2)CC1`, under setting [2], the inhibition is 19.2%.

As to `Cn1cc(NC(=O)c2ccccc2C(F)(F)F)c(-c2ccccc2CO)n1`, the inhibition was -0.442% (PRVABC59, Concentration 49.5 uM, Number of replicates 2.0, Standard deviation 1.1938974234704913 %); 1.31% (PRVABC59, Concentration 99.01 uM, Number of replicates 2.0, Standard deviation 1.523480341882225 %); 2.85% (PRVABC59, Concentration 198.0 uM, Number of replicates 2.0, Standard deviation 2.1372444344514228 %).

In the case of `Cc1cc(Cl)c2cccc(N)c2n1`, the inhibition was found to be 5.79% (PRVABC59, Concentration 49.95 uM, Number of replicates 2.0, Standard deviation 7.781875381379218 %) and 14.4% (PRVABC59, Concentration 99.9 uM, Number of replicates 2.0, Standard deviation 5.7320152302040395 %).

Take `Cc1cc(N)c2c(Cl)ccc(Cl)c2n1`: for the setting “PRVABC59, Concentration 49.95 uM, Number of replicates 2.0, Standard deviation 14.266771188329304 %”, the inhibition is -9.58%.

Turning to `Cc1cc(Cl)c2c(N)ccc(C)c2n1`, the inhibition reads like this: (PRVABC59, Concentration 49.95 uM, Number of replicates 2.0, Standard deviation 1.4741281735170297 %) 80.8%; (PRVABC59, Concentration 99.9 uM, Number of replicates 2.0, Standard deviation 0.2024559271573544 %) 83.6%.

As to `O=Cc1ccc(N2CCC(C(=O)NCc3c(F)cc(F)c(F)c3F)CC2)cc1`, where the note is “PRVABC59, Concentration 10.0 uM, Number of replicates 1.0”, the inhibition came out at 22.5%.

Turning to `COc1ccc(CN2CCC(c3c[nH]c4cccnc34)CC2)cc1`, the inhibition by setting is: (PRVABC59, Concentration 49.5 uM, Number of replicates 2.0, Standard deviation 0.21004326604655832 %) 0.598%; (PRVABC59, Concentration 99.01 uM, Number of replicates 2.0, Standard deviation 0.8142417098777236 %) 6.55%; (PRVABC59, Concentration 198.0 uM, Number of replicates 2.0, Standard deviation 1.1254172872302635 %) 14.8%.

On to `O=Cc1ccc(N2CCC(C(=O)N(Cc3cnn(-c4ccccc4)c3)C3CC3)CC2)cc1`, for which, under setting [1], the inhibition worked out at 26.1%.

Source of the values: ChEMBL document CHEMBL5606458, “ASAP - ZIKV NS2B-NS3 protease fluorescence single point” (2024).
